In PubChem BioAssay (NCATS) one finds Potency, activity change, negative = cytotoxicity and outcome data, which are given here for five compounds.

The nature of experiment [1]: Cell Viability - MRC5 (AID 434; calls by dose curve;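 also: potency is read from the fitted curve at half-maximal effect; cells exposed to compound for 40 hours at 37 °C; potency reflects cytotoxicity seen as loss of intracellular ATP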). As to conditions: MRC5 lung fibroblast viability, qHTS. The procedure, abridged:
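Decrease in intracellular ATP, quantified by luciferase light output, reflects compound toxicity toward MRC5 cells exposed for 40 hr in complete culture medium. Concentration-response curves, scaled between DMSO and 100 uM tamoxifen, gave AC50 values.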

Experiment [2] is described as follows: Cell Viability - SK-N-SH (AID 435; calls by dose curve;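 also: potency is read from the fitted curve at half-maximal effect; compound exposure lasted 40 h at 37 °C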). Conditions: SK-N-SH neuroblastoma cell viability qHTS. In short, it runs like this:
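Human neuroblastoma line, 40 h exposure at 37 °C, ATP quantified via luciferase luminescence; DMSO and 100 uM tamoxifen define 0 and 100% inhibition for AC50 fitting.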
On the technique in general: Quantitative high-throughput screening tests each substance at several concentrations.

Experiment [3] is described as follows: Cell Viability - NIH 3T3 (AID 541). Also: nearly all actives have a fitted effect of over 25% in size. Also: potency is read from the fitted curve at half-maximal effect.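 As to activity change, negative = cytotoxicity: plate controls were DMSO alone for no effect and tamoxifen positive control for full effect.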 Conditions: NIH 3T3 cell viability, qHTS; activity change, negative = cytotoxicity: at 92.2 µM (top of the series). The procedure, abridged: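 In this cytotoxicity screen, acute toxicity is scored as an ATP drop measured by CellTiter-Glo in NIH 3T3 fibroblasts following a 40 hr, 37 °C incubation with compound.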
The nature of experiment [4]: Cell Viability - Mesenchymal (AID 546).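 Also: cells exposed to compound for 40 hours before reading.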 Also: potency is read from the fitted curve at half-maximal effect. As to conditions: mesenchymal cells viability, qHTS; activity change, negative = cytotoxicity: at 91.7 µM (top of the series). The procedure, abridged:
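In this qHTS cytotoxicity format, glomerulus-derived human mesenchymal kidney cells received compound for 40 hr, then luciferase-based ATP quantitation. Concentration-response data were fitted with the Hill equation.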

Experiment [5] in a line: Cellular Toxicity (caspase-3) HepG2 (AID 654).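 Also: cells exposed to compound for 16 hours before reading; 0% = DMSO alone and 100% = caspase signal from 100 µM tamoxifen.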 As to conditions: HepG2 caspase-3 activation, luminescence, 0% = DMSO only, 100% = tamoxifen; series mostly up to 92.2 µM. In short, it runs like this:
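Concentration-response AC50 values reflect caspase-3/7 induction in HepG2 cells after 16 hours of compound exposure, quantified by luminescence from liberated aminoluciferin and referenced to 100 uM tamoxifen as full stimulation.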

Experiment [6] is described as follows: Cellular Toxicity (caspase-3) HUV-EC-C (AID 656). As to conditions: HUV-EC-C cells, caspase-3 activation (apoptosis), vehicle = 0, 100 µM tamoxifen = 100%; series mostly up to 92.2 µM. In short, it runs like this:
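Concentration-dependent caspase 3/7 induction was assessed in HUV-EC-C cells exposed for 16 hours. Data scaled between DMSO and tamoxifen (100 uM) controls.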

Experiment [7] can be described thus: Cellular Toxicity (caspase-3) BJ (AID 658). As to conditions: BJ fibroblasts, luminescence, normalized: DMSO 0%, staurosporine 100%; series mostly up to 91.7 µM. The procedure, abridged: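 Plated BJ cells (1000/well) rested 5 hr, received compound for 16 hr at 37 °C, then Caspase-Glo 3/7 reagent for 1 hr at room temperature before luminescence reading.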
A short description of experiment [8]: Cellular Toxicity (caspase-3) MRC-5 (AID 659). As to conditions: MRC-5 cells, luminescence, normalized: DMSO 0%, 10 µM staurosporine 100%; series mostly up to 91.7 µM. The procedure, abridged:
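Apoptosis readout in MRC-5 cells: luciferase light generated after caspase 3/7 cleaves a peptide-aminoluciferin substrate, measured post 16 hr compound incubation at 37 °C.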

Experiment [9] is described as follows: Cellular Toxicity (caspase-3) Mesangial (AID 660).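 Also: combined caspase 3 and 7 activity read by Caspase-Glo luminescence; cells exposed to compound for 16 h before the caspase read.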 Conditions: mesangial cells, normalized: DMSO 0%, 100 µM tamoxifen 100%; series mostly up to 91.7 µM. In short, it runs like this:
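AC50 values come from Hill-equation fits of caspase 3/7 activation, measured as Caspase-Glo luminescence in human glomerular mesangial cells exposed to compound for 16 h at 37 °C; 100% set by 100 uM tamoxifen.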

Experiment [10] in a line: Cellular Toxicity (caspase-3) Hek293 (AID 664).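 Also: cells exposed to compound for 16 h at 37 °C before readout.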 As to conditions: HEK293 caspase-3 activation, DMSO = 0%, 100 µM tamoxifen = 100%; series mostly up to 92.2 µM. In short, it runs like this:
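Apoptosis readout: Caspase-Glo 3/7 signal in human HEK293 cells following 16-hour compound incubation. Responses scaled between DMSO baseline and 100 uM tamoxifen.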

The nature of experiment [11]: Cellular Toxicity (caspase-3) Renal Proximal Tubule (AID 667).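 Also: cells exposed to compound for 16 hours at 37 °C before detection.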 Conditions: renal proximal tubule cells, primary cells freshly taken from rat, solvent-only wells 0%, staurosporine 100%; series mostly up to 91.7 µM. The procedure, abridged:
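Caspase-Glo 3/7 read-out, rat primary kidney proximal tubule cells. Compound exposure 16 h, 37 °C; detection after 1 h at RT. Activity scaled to DMSO and 10 uM staurosporine.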

Experiment [12] in a line: MultiTox-Fluor Cytotoxicity Assay - LYMP1-003 - Live Cells (AID 962).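 Also: 0% = DMSO only and full loss = 92 µM tetraoctylammonium bromide; cytotoxic hits lower the live-cell protease signal.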 Conditions: LYMP1-003 lymphoblastoid cells, MultiTox-Fluor live-cell protease fluorescence; series mostly up to 92.2 µM. In short, it runs like this:
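Human lymphoblastoid line LYMP1-003 in complete culture medium, treated 16 hr with titrated compounds. Viable cells quantified via cell-permeant GF-AFC substrate fluorescence; AC50 derived by Hill fitting.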

Experiment [13] in a line: Cell Viability - LYMP1-003 - Assay at 40 hr (AID 964). Also: nearly all actives have a fitted effect of over 60% in size. Also: potency is read from the fitted curve at half-maximal effect. Conditions: LYMP1-003 lymphoblastoid viability; series mostly up to 92.2 µM. In short, it runs like this:
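Acute toxicity is scored as a concentration-dependent loss of intracellular ATP in LYMP1-003 cells (2500/well, complete medium) after 40 hr at 37 C, measured by CellTiter-Glo luminescence; AC50 values derive from standard Hill modelling.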

Experiment [14] can be described thus: Cell Viability - LYMP2-011 (AID 969).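 Also: cells exposed to compound for 24 hours; nearly all actives have a fitted effect of over 60% in size.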 Also: potency is read from the fitted curve at half-maximal effect. As to conditions: LYMP2-011 lymphoblastoid cells viability; series mostly up to 92.2 µM. In short, it runs like this: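 Cells seeded at 2500 per well rest 5 hr before compound addition, then incubate 24 hr at 37 C. CellTiter-Glo reagent is added for 30 min at room temperature before luminescence detection.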
A short description of experiment [15]: Cell Viability - LYMP2-017 (AID 972).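 Also: cells exposed to compound for 24 hours at 37 °C; nearly all actives have a fitted effect of over 55% in size.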 Also: potency is read from the fitted curve at half-maximal effect. As to activity change, negative = cytotoxicity: % is scaled to controls: 0 for no effect and ±100 for the full control effect. Conditions: LYMP2-017 lymphoblastoid cell viability; series mostly up to 92.2 µM. In short, it runs like this:
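In this qHTS format, lymphoblastoid cells in complete medium receive test compound for a day at 37 C before ATP content is quantified by luciferase luminescence. Reported AC50 figures come from standard Hill-equation curve fitting.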

Experiment [16] can be described thus: Cell Viability - LYMP2-007 (AID 979).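 Also: cells exposed to compound for 24 h before reading; nearly all actives have a fitted effect of over 60% in size.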 Also: potency is read from the fitted curve at half-maximal effect.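 As to activity change, negative = cytotoxicity: 0% = DMSO only and the negative end = 92 µM tetraoctylammonium bromide.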 As to conditions: LYMP2-007 lymphoblastoid cell viability; series mostly up to 92.2 µM. In short, it runs like this:
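Measured via luciferase-based ATP quantitation: lymphoblastoid cells, 24 hr compound exposure at 37 C, AC50 from Hill fits.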

The nature of experiment [17]: Cell Viability - LYMP2-010 (AID 981).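 Also: cells exposed to compound for 24 hours at 37 °C; nearly all actives have a fitted effect of over 55% in size.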 Also: potency is read from the fitted curve at half-maximal effect. Conditions: LYMP2-010 lymphoblastoid cell viability, qHTS; series mostly up to 92.2 µM. In short, it runs like this:
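This 24 hr viability screen uses LYMP2-010 lymphoblastoid cells, quantifies ATP via luciferase luminescence, and derives AC50 from Hill fits of qHTS concentration-response data.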

The nature of experiment [18]: Cell Viability - LYMP2-012 (AID 982).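 Also: cellular ATP by luciferase luminescence where a drop means cytotoxicity; cells exposed to compound for one day before reading; nearly all actives have a fitted effect of over 55% in size.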 Also: potency is read from the fitted curve at half-maximal effect.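 As to activity change, negative = cytotoxicity: 0% = DMSO only and full loss = 92 µM tetraoctylammonium bromide.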 As to conditions: LYMP2-012 lymphoblastoid cell viability qHTS; series mostly up to 92.2 µM.
Experiment [19] is described as follows: Cell Viability - LYMP2-018 (AID 985). Also: nearly all actives have a fitted effect of over 50% in size. Also: potency is read from the fitted curve at half-maximal effect.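 As to activity change, negative = cytotoxicity: plate controls were DMSO only for no effect and tetraoctylammonium bromide at 92 µM for full effect.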 Conditions: LYMP2-018 lymphoblastoid cells, viability (qHTS); series mostly up to 92.2 µM. The procedure, abridged: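 In this qHTS viability assay, cells are treated for 24 hr and cellular ATP is quantified by luciferase-based luminescence, with tetraoctylammonium bromide as positive control.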
A short description of experiment [20]: qHTS Assay for Identification of Small Molecule Inducers of Hypoxia Response (AID 2120; active = well fitted curve in the direction sought with a large enough effect in the signal ratio, with a control signal flat, not every such curve was filed as active; the % refers to the signal ratio; also: 0% is about no effect). As to conditions: hypoxia response reporter cells, beta-lactamase ratio readout; series mostly up to 104 µM. In short, it runs like this: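 HRE-bla ME-180, 2500 cells/well, 0.5% dialyzed FBS medium; cpd titration, 17 h 37 degrees C; CCF4 2.5 h RT; Ex 405, Em 460/530 ratio -> %Activity, AC50.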

Each structure is given as a SMILES string. Unmarked numbers belong to inactive results. Inconclusive results are not listed. The source made the active and inactive calls. Unless noted, calls follow the shape of the dose curve; as a rule, active = well fitted curve in the direction sought with a large enough effect; inconclusive = small, poorly fitted or top-dose-only effect, or another doubt; inactive = no such curve, though single readings can be large; an effect the other way counts as inactive or inconclusive.

Regarding `COC(=O)CCCCC(=O)OC`, the Potency in [1] and in experiment [2] was > 92 µM in each case. The Potency result in experiment [3], in experiment [12], in experiment [13], in [14], in experiment [15] and in experiment [16] was “inactive” each time. Besides, the Potency result in experiment [17], in experiment [18] and in experiment [19] was “inactive” in each case. In addition, the activity change, negative = cytotoxicity in experiment [4] was 1.32%. In addition, the compound was classed as inactive in experiment [5], in [6], in experiment [7], in experiment [8], in experiment [9] and in experiment [10]. Besides, the compound was called inactive in experiment [11] and in [20].

For `CC(C)=CCCC(C)CCO` (stereo not given), the Potency in experiment [1] and in experiment [2] was > 92 µM in each case. Also, the Potency entry in [3], in experiment [12], in experiment [13], in experiment [14], in experiment [15] and in experiment [16] was “inactive” throughout. Besides, the Potency entry in [17], in experiment [18] and in [19] was “inactive” each time. Further, the activity change, negative = cytotoxicity in experiment [4] is 5.35%. Moreover, the result in [5], in experiment [6], in experiment [7], in experiment [8], in experiment [9] and in [10] was inactive. Moreover, the compound was called inactive in [11] and in experiment [20].

For the compound `NC1=NC(S)C2N=CN=C2N1` (stereo not given), the Potency in [1] was > 92 µM; in experiment [2] it was 0.182 µM (active); in experiment [3], 0.158 µM (active); in experiment [4], 0.251 µM (active); in [13] it was 1.58 µM (active); in experiment [14] it was 20 µM (active). Also, the Potency in experiment [15] was 12.6 µM (active); in experiment [16], 15.8 µM (active); in [17], 12.6 µM (active); in experiment [18] it was 7.94 µM (active); in experiment [19], 7.94 µM (active). For the same compound, the compound was classed as inactive in experiment [5], in experiment [6], in experiment [7], in experiment [8], in [9] and in experiment [10]. Also, the call in experiment [11] and in [20] was inactive. In experiment [12], the Potency result was “inactive”.

As for `CC1(C)CC(N=C=O)CC(C)(CN=C=O)C1` (stereo not given), the Potency in [1] and in experiment [2] was > 92 µM in each case. The Potency entry in experiment [3], in experiment [12], in experiment [13], in experiment [14], in experiment [15] and in experiment [16] was “inactive” in each case. The Potency entry in experiment [17], in experiment [18] and in experiment [19] was “inactive” each time. The activity change, negative = cytotoxicity in [4] is 8.39%. Moreover, the compound was classed as inactive in experiment [5], in experiment [6], in [7], in [8], in experiment [9] and in experiment [10]. Besides, the outcome in [11] and in experiment [20] was inactive.

Regarding `Clc1cc(Cl)c(Cl)c(Cl)c1Cl`, the Potency in [1] and in [2] was > 92 µM in each case. The Potency entry in experiment [3], in experiment [12], in experiment [13], in [14], in experiment [15] and in experiment [16] was “inactive” each time. Also, the Potency entry in [17], in [18] and in experiment [19] was “inactive” each time. For the same compound, the activity change, negative = cytotoxicity in experiment [4] is -0.0158%. For the same compound, the compound was classed as inactive in experiment [5], in experiment [6], in [7], in experiment [8], in experiment [9] and in [10]. Besides, the result in [11] and in experiment [20] was inactive.
